We go through 38 compounds from PubChem BioAssay.

Structures are written as SMILES. Calls of active or inactive are those of the source.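 The calls were made as follows: active = compounds killing one labelled cell type while sparing the other, by normalised counts and ratio limits, not self-fluorescent; inactive = the rest.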

This assay can be described thus: differential killing of epithelial or mesenchymal cells, primary screen, imaging, PC-3E GFP, TEM4-18 mCherry, co-culture (AID 1345086).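 As to all read-outs here: cells exposed to compound for 72 h before imaging.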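 As to red/green cell ratio (normalised): normalised mesenchymal count divided by normalised epithelial count so high means epithelial killing.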 The note with it: imaging cell counts, at 1 µM; for red/green cell ratio (normalised): actives lie on both sides, counts scaled to control wells, 1 = unselective.
The mark [1] stands for this setting: measured here: epithelial PC-3E GFP cell survival.
Setting [2] is: measured here: mesenchymal TEM4-18 mCherry cell survival.

With `OCc1ccccc1O`, the red/green cell ratio (normalised) was 1.09 (inactive). Moreover, the normalised cell number under setting [1] is 0.88. The compound also registered a normalised cell number under setting [2] of 0.96.

`Nc1ccc(C(=O)O)cc1`: the red/green cell ratio (normalised) is 1 (inactive). In addition, the normalised cell number under setting [1] was 1.02. Also, under setting [2], the normalised cell number came out at 1.02.

Regarding `Cc1c(C(N)=O)cc([N+](=O)[O-])cc1[N+](=O)[O-]`, the red/green cell ratio (normalised) is 0.99 (inactive). This compound also showed a normalised cell number under setting [1] of 0.91. Under setting [2], the normalised cell number stood at 0.9.

As for `Cc1c(N(C)C)c(=O)n(-c2ccccc2)n1C`, the red/green cell ratio (normalised) was 0.85 (inactive). Also, the normalised cell number under setting [1] is 1.18. In addition, the normalised cell number under setting [2] is 1.

Take `CCCCCN(CCCCC)C(=O)C(CCC(=O)O)NC(=O)c1ccc(Cl)c(Cl)c1` (centres undefined): the red/green cell ratio (normalised) is 0.82 (inactive). Further, the normalised cell number under setting [1] worked out at 1.1. Besides, under setting [2], the normalised cell number came to 0.9.

Consider `CCCCCCCCNC(C)C(O)c1ccc(SC(C)C)cc1` (centres undefined), for which the red/green cell ratio (normalised) is 1.4 (inactive). Moreover, under setting [1], the normalised cell number was determined as 0.68. This compound also registered a normalised cell number under setting [2] of 0.96.

Turning to `CO[C@@]1(NC(=O)C(C(=O)O)c2ccc(O)cc2)C(=O)N2C(C(=O)O)=C(CSc3nnnn3C)CO[C@@H]21` (some centres undefined), the red/green cell ratio (normalised) was 0.93 (inactive). For the same compound, under setting [1], the normalised cell number turned out to be 1.2. This compound came in with a normalised cell number under setting [2] of 1.11.

As for `Cc1ccnc(NS(=O)(=O)c2ccc(N)cc2)n1`, the red/green cell ratio (normalised) was 1.35 (inactive). Under setting [1], the normalised cell number is 0.98. For the same compound, the normalised cell number under setting [2] came out at 1.33.

In the case of `CC(=O)OC/C=C(C)/C=C/C=C(C)/C=C/C1=C(C)CCCC1(C)C`, the red/green cell ratio (normalised) is 0.94 (inactive). Further, the normalised cell number under setting [1] was determined as 1. This compound had a normalised cell number under setting [2] of 0.94.

For the compound `N[C@@H](CCC(=O)N[C@@H](CS)C(=O)NCC(=O)O)C(=O)O`, the red/green cell ratio (normalised) was 1.12 (inactive). In addition, under setting [1], the normalised cell number was 0.76. This compound registered a normalised cell number under setting [2] of 0.85.

With `Nc1ccc(C(=O)Oc2ccccc2)c(O)c1`, the red/green cell ratio (normalised) is 1.06 (inactive). The compound further had a normalised cell number under setting [1] of 0.61. In addition, the normalised cell number under setting [2] was 0.65.

Take `CCCCCCCCCCCCCCCCCCOCC(O)CO` (centres undefined): the red/green cell ratio (normalised) is 1 (inactive). The compound further showed a normalised cell number under setting [1] of 0.96. For the same compound, the normalised cell number under setting [2] came out at 0.96.

Consider `COc1ccc(CN(CCN(C)C)c2ncccn2)cc1`, for which the red/green cell ratio (normalised) is 1.15 (inactive). Also, under setting [1], the normalised cell number was found to be 1.04. In addition, the normalised cell number under setting [2] is 1.2.

In the case of `CCOC(N)=O`, the red/green cell ratio (normalised) is 1.16 (inactive). Moreover, the normalised cell number under setting [1] worked out at 0.95. This compound also yielded a normalised cell number under setting [2] of 1.1.

Consider `CCN(CC)C(=O)N1CCN(C)CC1`, for which the red/green cell ratio (normalised) is 1.18 (inactive). Moreover, the normalised cell number under setting [1] worked out at 1.2. Further, the normalised cell number under setting [2] was 1.42.

Consider `CN1CCN(CC(=O)N2c3ccccc3C(=O)Nc3cccnc32)CC1`, for which the red/green cell ratio (normalised) is 0.9 (inactive). Under setting [1], the normalised cell number worked out at 1.08. Under setting [2], this compound returned a normalised cell number of 0.97.

For the compound `O=C1C(O)=C(O)C(=O)C(O)=C1O`, the red/green cell ratio (normalised) is 1.1 (inactive). Besides, under setting [1], the normalised cell number came out at 1.02. Moreover, the normalised cell number under setting [2] was found to be 1.12.

As to `Cc1c(Cl)cccc1Nc1ccccc1C(=O)O`, the red/green cell ratio (normalised) was 0.86 (inactive). The compound further gave a normalised cell number under setting [1] of 1.08. Moreover, the normalised cell number under setting [2] is 0.93.

`CCCCC1C(=O)N(c2ccccc2)N(c2ccc(O)cc2)C1=O` (centres undefined): the red/green cell ratio (normalised) is 1.01 (inactive). For the same compound, under setting [1], the normalised cell number came out at 1.07. This compound yielded a normalised cell number under setting [2] of 1.08.

As to `CN1CCOC(c2ccccc2)c2ccccc2C1` (centres undefined), the red/green cell ratio (normalised) was 1.19 (inactive). This compound returned a normalised cell number under setting [1] of 0.43. Further, under setting [2], the normalised cell number worked out at 0.51.

Regarding `CCCCC(CC)CN=C(N)NC(N)=NCCCCCCN=C(N)NC(N)=NCC(CC)CCCC` (centres undefined), the red/green cell ratio (normalised) was 0.85 (inactive). The normalised cell number under setting [1] was 1.19. The same compound displayed a normalised cell number under setting [2] of 1.01.

`COc1cccc(OC)c1C(=O)N[C@@H]1C(=O)N2[C@@H]1SC(C)(C)[C@@H]2C(=O)O`: the red/green cell ratio (normalised) is 1 (inactive). Under setting [1], this compound displayed a normalised cell number of 1.16. Under setting [2], this compound had a normalised cell number of 1.15.

Consider `O=C(O)c1ccccc1OP(=O)(O)O`, for which the red/green cell ratio (normalised) is 0.9 (inactive). The compound further showed a normalised cell number under setting [1] of 1.17. For the same compound, the normalised cell number under setting [2] is 1.05.

Regarding `CCCCOC(=O)c1ccc(N)cc1`, the red/green cell ratio (normalised) is 1.07 (inactive). This compound had a normalised cell number under setting [1] of 0.97. The normalised cell number under setting [2] amounted to 1.04.

Turning to `C#CCN(C)Cc1ccccc1`, the red/green cell ratio (normalised) is 1.02 (inactive). The compound further gave a normalised cell number under setting [1] of 1.04. Besides, the normalised cell number under setting [2] is 1.05.

Regarding `CC(=O)OCC1=C(C(=O)O)N2C(=O)[C@@H](NC(=O)Cc3cccs3)[C@H]2SC1`, the red/green cell ratio (normalised) is 1.02 (inactive). Moreover, the normalised cell number under setting [1] came out at 1.21. The same compound had a normalised cell number under setting [2] of 1.23.

On to `Oc1cc(O)c2c(c1)O[C@H](c1ccc(O)c(O)c1)[C@H](O)C2`, for which the red/green cell ratio (normalised) was 0.83 (inactive). Moreover, under setting [1], the normalised cell number is 1.07. Under setting [2], this compound yielded a normalised cell number of 0.89.

Consider `C=CCSCC1Nc2cc(Cl)c(S(N)(=O)=O)cc2S(=O)(=O)N1` (centres undefined), for which the red/green cell ratio (normalised) was 1.09 (inactive). This compound yielded a normalised cell number under setting [1] of 1.09. Under setting [2], this compound returned a normalised cell number of 1.19.

On to `CCCCCCc1ccc(O)cc1O`, for which the red/green cell ratio (normalised) is 0.84 (inactive). Under setting [1], this compound displayed a normalised cell number of 1.14. Moreover, the normalised cell number under setting [2] came out at 0.96.

For the compound `CCn1cc(C(=O)O)c(=O)c2cnc(N3CCCC3)nc21`, the red/green cell ratio (normalised) is 0.88 (inactive). Besides, under setting [1], the normalised cell number came to 1. Under setting [2], this compound registered a normalised cell number of 0.88.

On to `CN1CCN(C(c2ccccc2)c2ccccc2)CC1`, for which the red/green cell ratio (normalised) is 1.46 (inactive). The compound also yielded a normalised cell number under setting [1] of 1.05. In addition, under setting [2], the normalised cell number came out at 1.54.

On to `CN(C)CCCN1c2ccccc2Sc2ccc(C(F)(F)F)cc21`, for which the red/green cell ratio (normalised) is 1.26 (inactive). This compound also came in with a normalised cell number under setting [1] of 0.93. The compound also gave a normalised cell number under setting [2] of 1.17.

As for `NC[C@H]1O[C@H](O[C@H]2[C@H](O)[C@@H](O[C@H]3O[C@H](CO)[C@@H](O)[C@H](N)[C@H]3O)[C@H](N)C[C@@H]2N)[C@H](N)[C@@H](O)[C@@H]1O`, the red/green cell ratio (normalised) was 1.19 (inactive). Under setting [1], this compound gave a normalised cell number of 1.1. Besides, under setting [2], the normalised cell number came to 1.31.

As to `Cc1c(NC(C)C)c(=O)n(-c2ccccc2)n1C`, the red/green cell ratio (normalised) was 0.88 (inactive). The normalised cell number under setting [1] is 0.91. Under setting [2], this compound came in with a normalised cell number of 0.8.

Regarding `NS(=O)(=O)c1cc2c(cc1Cl)NC(CSCc1ccccc1)=NS2(=O)=O`, the red/green cell ratio (normalised) is 1.25 (inactive). Further, the normalised cell number under setting [1] came to 1.02. Moreover, the normalised cell number under setting [2] is 1.28.

Turning to `O=C(O)CCNC(=O)c1ccccc1`, the red/green cell ratio (normalised) was 0.71 (inactive). This compound returned a normalised cell number under setting [1] of 1.22. Besides, the normalised cell number under setting [2] is 0.87.

With `O=C(O)c1ccccc1O`, the red/green cell ratio (normalised) is 1.29 (inactive). Also, under setting [1], the normalised cell number was found to be 0.92. Further, under setting [2], the normalised cell number turned out to be 1.19.

Take `O=C(O)c1cc(=O)c2ccccc2o1`: the red/green cell ratio (normalised) is 0.88 (inactive). The compound further came in with a normalised cell number under setting [1] of 0.88. Besides, the normalised cell number under setting [2] worked out at 0.78.
